Measured values as given in PubChem BioAssay (NCATS).
“And” between values parts separate entries of the source, which are not always exact repeats. Equal entries are not always repeated. Inconclusive results are not listed. The source made the active and inactive calls. Unless noted, the call rests on the fitted dose curve; in most records, active means well fitted curve in the direction sought with a large enough effect; inconclusive means small, poorly fitted or top-dose-only effect, or another doubt; inactive means no such curve, though single readings can be large; an effect the other way counts as inactive or inconclusive.

Columns and labels:
[1] = AP1 Signaling Pathway (AID 357; active means well fitted curve in either direction with a large enough effect, not every such curve was filed as active;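 further: ME-180 reporter cells stimulated with EGF at its EC50 level; on the % scale 0 is the no-effect control and ±100 the full control effect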); details: ME-180 AP-1-bla reporter, EGF-induced, beta-lactamase ratio, 5 h
How it was run: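 Beta-lactamase reporter under AP-1 response element, ME-180 background. Stimulus: EC50 EGF. Compound exposure 5 h, 37 °C. Detection: CCF4, 2.5 h RT, 460/530 nm. Values: AC50 from titration.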

[2] = biological target: Cytochrome P450 1A2 (Homo sapiens) (UniProt P05177); assay: p450-cyp1a2 (AID 410; calls by dose curve; further: potency means the concentration at half of the fitted maximal effect;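 on activity change, negative = inhibition: -100% = full effect of reference inhibitor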)
How it was run: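 Read-out is luminescence from luciferin produced by CYP1A2 demethylation of Luciferin-ME (100uM, at Km). Detection reagent stopped the 60 min NADPH-dependent reaction; signals were normalized to 57 uM furafylline.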

[3] = Stat Signaling Pathway (AID 446; active means well fitted curve in either direction with a large enough effect, not every such curve was filed as active;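 further: ME-180 cervical cancer cells given 40 pM IL-6 alongside compound; SIE-controlled beta-lactamase reporter measured as 460/530 nm FRET emission ratio; on the % scale 0 is the no-effect control and ±100 the full control effect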); details: ME-180 (cervical carcinoma) SIE beta-lactamase reporter, IL-6 stimulated, 5 h; at 17.2 µM (top of the series)
How it was run: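 FRET read-out (405 nm excitation, 460/530 nm emission) of a beta-lactamase reporter under a STAT-inducible element in ME-180 cervical carcinoma cells. Cells with compound receive 40 pM IL-6 for 5 h. Values are normalised to AC90 stimulation and AC90 JAK-inhibitor controls.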

[4] = biological target: Glucocorticoid receptor (Homo sapiens) (UniProt P04150); assay: GR-GFP Redistribution (AID 450;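 active means compounds whose dose series gives a full or clear partial fitted curve of increased nuclear translocation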; further: potency means the concentration at half of the fitted maximal effect); details: U2OS GR-GFP nuclear translocation, laser cytometry, 2 h
[5] = biological target: Glucocorticoid receptor (Homo sapiens) (UniProt P04150); assay: GR-EFC Redistribution (AID 451; calls by dose curve; further: potency means the concentration at half of the fitted maximal effect); details: CHO-K1 GR-EFC translocation, beta-gal luminescence, 2 h
How it was run: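 Translocation of GR-ED fusion to nuclear EA restores b-gal, read by luminescence after 1 h room-temperature detection. Engineered CHO-K1 biosensor cells, 1,000/well, exposed 2 h at 37 C to titrations up to 46 uM final.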

[6] = biological target: Mitogen-activated protein kinase 10 (Mus musculus) (UniProt Q61831); assay: JNK3 AlphaScreen Assay (AID 530; active means well fitted curve in either direction with a large enough effect, not every such curve was filed as active;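 further: kinase came from lysate of stimulated human HepG2 cells; signal reports phosphorylation of biotinylated GST-cJun 1-79 at Ser73 with 10 µM ATP; on the % scale 0 is the no-effect control and ±100 the full control effect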)
How it was run: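 Kinase buffer: 20 mM Tris-HCl pH 7.6, 10 mM MgCl2, 1 mM DTT, 0.1 mM Na3VO4, 0.01% Tween-20; ATP 10 uM. Substrate biotin-GST-cJun(1-79), enzyme from activated HepG2 lysates. Detection by Ser73 phospho-antibody AlphaScreen.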

[7] = biological target: 3',5'-cyclic-AMP phosphodiesterase 4B (Homo sapiens) (UniProt Q07343); assay: qHTS Assay for Inhibitors of PDE-IV (AID 607; active means well fitted activation curve with a large enough effect in the main read-out, with a control signal flat, not every such curve was filed as active; further: % of control where 0% means no effect)
How it was run: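 Cell-based read-out of cAMP via a modified cyclic nucleotide-gated channel and membrane potential dye (535/590 nm) in HEK293 cells expressing PDE4 endogenously. Compounds tested up to 22.9 uM final; 100 uM RO 20-1724 reference.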

[8] = biological target: Guanine nucleotide-binding protein G(i) subunit alpha-1 (Homo sapiens) (UniProt P63096); assay: qHTS Assay for Inhibitors of RGS12 GoLoco Motif Activity (Green Fluorophore) (AID 879);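 further: 0% = labeled peptide with Gαi1 and full inhibition = labeled peptide alone without protein; negative values mean loss of peptide binding seen as reduced polarization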
How it was run: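 A drop in FITC polarization marked displacement of the FITC-tagged RGS12 GoLoco peptide (10 nM) from Gαi1 (50 nM). Compounds were incubated 10 min at room temperature in Tris pH 7.5 buffer containing 150 mM NaCl, 0.1 mM GDP and 0.05% NP40; unlabeled peptide titration served as control.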

[9] = biological target: Cytochrome P450 2C9 (Homo sapiens) (UniProt P11712); assay: qHTS Assay for Inhibitors and Substrates of Cytochrome P450 2C9 (AID 883); further: on the % scale 0 is the no-effect control and ±100 the full control effect; nearly all actives have a fitted effect of over 60% in size
How it was run: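 Turnover of Luciferin-H (100uM, KM) by 10nM human CYP2C9 was measured over 60 min at 37C with NADPH regeneration; inhibitors and some substrates reduce luminescence. Data normalized to sulphaphenazole 57uM.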

[10] = biological target: Cytochrome P450 3A4 (Homo sapiens) (UniProt P08684); assay: qHTS Assay for Activators of Cytochrome P450 3A4 (AID 885); further: nearly all actives have a fitted effect of over 65% in size
How it was run: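 Luminescent readout of luciferin formed from 25 uM Luciferin-PPXE (KM level) by 20 nM CYP3A4 in 200 mM KPO4, with 60 min NADPH-driven reaction at room temperature after 10 min compound exposure. Ketoconazole (57 uM) defined 100% inhibition.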

[11] = biological target: Cytochrome P450 2D6 (Homo sapiens) (UniProt P10635); assay: qHTS Assay for Inhibitors and Substrates of Cytochrome P450 2D6 (AID 891); further: potency means the concentration at half of the fitted maximal effect; nearly all actives have a fitted effect of over 60% in size
How it was run: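 Luminescent read-out of luciferin formed by 5 nM human CYP2D6 demethylating 30 uM Luciferin-ME EGE (Km level) over 60 min at room temperature after NADPH regeneration addition. Data normalized to full inhibition by 1.43 uM quinidine.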

[12] = biological target: Cytochrome P450 2C19 (Homo sapiens) (UniProt P33261); assay: qHTS Assay for Inhibitors and Substrates of Cytochrome P450 2C19 (AID 899); further: potency means the concentration at half of the fitted maximal effect; nearly all actives have a fitted effect of over 60% in size
How it was run: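 Reactions contain 5nM enzyme, 10uM Luciferin-H EGE (KM) and 50mM KPO4; compound preincubates 10 min at 37C, NADPH regeneration starts turnover for 60 min. Luminescence after detection reagent gives activity.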

[13] = biological target: Muscarinic acetylcholine receptor M1 (Rattus norvegicus) (UniProt P08482); assay: qHTS Assay for Antagonists of Acetylcholine Muscarinic M1 Receptor: Measurement of IP-One Response (AID 944); further: nearly all actives have a fitted effect of over 75% in size
How it was run: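 Antagonism was measured as loss of carbachol-driven (EC80) IP1 accumulation in CHO cells carrying rat M1, using a homogeneous IP-One TR-FRET kit read at 620 and 665 nm.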

[14] = biological target: Pyruvate kinase (Leishmania mexicana) (UniProt Q27686); assay: qHTS Validation Assay for Inhibitors of Leishmania Mexicana Pyruvate Kinase (AID 945);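 further: 0% = DMSO only neutral control wells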
How it was run: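 Purified LmPYK (E451W mutant, 0.2 nM) was incubated 1 h at room temperature with 0.5 mM PEP and 0.1 mM ADP in 50 mM imidazole pH 7.2, 50 mM KCl, 7 mM MgCl2; ATP formed was read by PKLight luminescence, normalized to DMSO wells.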

[15] = biological target: Pyruvate kinase PKM (Homo sapiens) (UniProt P14618); assay: qHTS Assay for Activators of Human Muscle Pyruvate Kinase (AID 954; active means well fitted curve in the direction sought with a large enough effect, not every such curve was filed as active;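 further: 0% = uninhibited enzyme and -100% = no enzyme or full thiadiazolimine inhibition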)
How it was run: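 ATP production by PKM2 detected via luciferase luminescence after 1 h room-temperature reaction (0.1 nM enzyme, PEP at Km 0.5 mM, ADP 0.1 mM, pH 7.2 imidazole buffer). Inhibition scaled to no-enzyme control; activation referenced to 0.3 nM enzyme wells.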

[16] = biological target: Alpha-galactosidase A (Homo sapiens) (UniProt P06280); assay: Counterscreen for Glucocerebrosidase Inhibitors: qHTS Assay for Human alpha-Galactosidase at pH 4.5 (AID 992); further: 0% is about no effect
How it was run: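 Fluorogenic 1536-well qHTS at pH 4.5 (citrate, Tween-20): 2 nM enzyme, 80 uM 4-MU-alpha-galactoside, 20 min room temperature, NaOH/glycine stop. Titration 0.7 nM to 77 uM, data normalized to no-enzyme and full-activity controls, Hill-fitted AC50.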

[17] = biological target: alpha-glucosidase (Oryza sativa, rice) (UniProt Q653V4); assay: Counterscreen for Glucocerebrosidase Inhibitors: qHTS Assay for Rice alpha-Glucosidase at pH 5.0 (AID 997);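 further: 0% = full activity with enzyme and -100% = basal without enzyme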
How it was run: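 Endpoint fluorogenic assay at pH 5.0: compounds (0.7 nM to 77 uM) titrated against 4 nM rice enzyme and 400 uM 4-MU-alpha-glucoside for 20 min at room temperature; NaOH/glycine stop, read ex 365/em 440 nm, Hill-fitted AC50.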

[18] = qHTS Assay for Lipid Storage Modulators (AID 1519; calls by dose curve); details: Drosophila S3 cells, BODIPY lipid droplet/cell ratio, laser cytometry, cells loaded with oleic acid
How it was run: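 Cells seeded at 5,000 per well were treated with compounds over a concentration series and loaded with oleic acid (400 uM, as added). Lipid droplet fluorescence (488 nm excitation, 500-530 nm channel) was read by laser-scanning cytometry and normalized to 20 uM Triacsin C.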

[19] = biological target: Ubiquitin carboxyl-terminal hydrolase 1 (Homo sapiens) (UniProt O94782); assay: Inhibitors of USP1/UAF1: Pilot qHTS (AID 504865);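 further: rhodamine fluorescence freed from ubiquitin-rhodamine substrate followed over time; top concentration of the series differs between compounds; on the % scale 0 is the no-effect control and ±100 the full control effect; nearly all actives have a fitted effect of over 35% in size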
How it was run: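 Enzyme-free wells gave the negative control, while test wells held 1nM USP1/UAF1 preincubated with compound for 15 min at room temperature. Ub-Rho at 150nM final started the reaction, and fluorescence at 480/540 nm was recorded kinetically.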

[20] = biological target: DNA dC->dU-editing enzyme APOBEC-3G (Homo sapiens) (UniProt Q9HC16); assay: qHTS for inhibitors of Vif-A3G interactions: Validation (AID 588379); further: 0% is about no effect
How it was run: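 Yellow fluorescence (Ex 488, Em 500-530) of Vif-coexpressing HeLa A3G-eYFP cells, scanned by Acumen cytometer, reports blocked A3G degradation. Cells plated at 700/well overnight at 37 deg C before compound addition, then a further overnight compound incubation at 37 deg C.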

[21] = tested on: Zika virus NS2B-NS3 protease; assay: Primary screen GU AMC qHTS for Zika virus inhibitors (AID 1347154);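 further: 0% = no-inhibitor control and -100% = no-enzyme control; nearly all actives have a fitted effect of over 70% in size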
How it was run: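 Fluorogenic AMC-substrate cleavage by noncovalent NS2B-NS3 protease complex (25 nM, pH 8.0 Tris buffer with Tween 20) followed for 15 minutes at room temperature (~20% conversion). Percent inhibition from ex340/em450 signal change, fitted by 4-parameter Hill equation.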

[22] = biological target: Rap guanine nucleotide exchange factor 3 (Homo sapiens) (UniProt O95398); assay: Confirmatory qHTS for agonist of cAMP-regulated guanine nucleotide exchange factor 3 (EPAC1) (AID 1645881);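 further: EPAC1 catalysed release of BODIPY-GDP from Rap1B seen as fluorescence loss; 100% = effect of cAMP agonist control; nearly all actives have a fitted effect of over 75% in size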
[23] = biological target: Rap guanine nucleotide exchange factor 4 (Homo sapiens) (UniProt Q8WZA2); assay: Confirmatory qHTS for agonist of cAMP-regulated guanine nucleotide exchange factor 4 (EPAC2) (AID 1645884);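 further: nucleotide exchange releases bodipy-GDP from Rap1 and this lowers its fluorescence; on the % scale 0 is the no-effect control and ±100 the full control effect; nearly all actives have a fitted effect of over 65% in size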
[24] = NCATS anti-infectives library activity on HEK293 viability as a counter-qHTS vs the C. elegans viability qHTS (AID 1745854);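 further: HEK293 cells exposed to compounds for 24 hr before the viability read; on the % scale 0 is the no-effect control and ±100 the full control effect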
How it was run: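 Compound titrations (final up to 41.7 uM) were incubated with HEK293 cells for 24 hr at 37C under 5% CO2. Viable cells were quantified with CellTiter-Glo after 10 min at ambient temperature.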

[25] = measured here: cell count channel max response
[26] = measured here: lipid channel max response

Chain of DNA dC->dU-editing enzyme APOBEC-3G (Homo sapiens) (Q9HC16 whole entry, looked up): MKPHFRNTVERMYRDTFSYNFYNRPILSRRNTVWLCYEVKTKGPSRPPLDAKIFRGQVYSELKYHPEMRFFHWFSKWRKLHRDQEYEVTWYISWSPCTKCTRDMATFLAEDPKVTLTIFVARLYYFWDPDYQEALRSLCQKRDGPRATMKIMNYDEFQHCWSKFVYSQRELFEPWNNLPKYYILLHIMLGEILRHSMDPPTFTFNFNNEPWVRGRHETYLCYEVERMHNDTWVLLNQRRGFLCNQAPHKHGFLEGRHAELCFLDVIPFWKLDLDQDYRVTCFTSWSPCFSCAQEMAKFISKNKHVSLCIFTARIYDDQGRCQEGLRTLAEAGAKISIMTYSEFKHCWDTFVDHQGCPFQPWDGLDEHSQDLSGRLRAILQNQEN
Chain of 3',5'-cyclic-AMP phosphodiesterase 4B (Homo sapiens) (Q07343 whole entry, looked up): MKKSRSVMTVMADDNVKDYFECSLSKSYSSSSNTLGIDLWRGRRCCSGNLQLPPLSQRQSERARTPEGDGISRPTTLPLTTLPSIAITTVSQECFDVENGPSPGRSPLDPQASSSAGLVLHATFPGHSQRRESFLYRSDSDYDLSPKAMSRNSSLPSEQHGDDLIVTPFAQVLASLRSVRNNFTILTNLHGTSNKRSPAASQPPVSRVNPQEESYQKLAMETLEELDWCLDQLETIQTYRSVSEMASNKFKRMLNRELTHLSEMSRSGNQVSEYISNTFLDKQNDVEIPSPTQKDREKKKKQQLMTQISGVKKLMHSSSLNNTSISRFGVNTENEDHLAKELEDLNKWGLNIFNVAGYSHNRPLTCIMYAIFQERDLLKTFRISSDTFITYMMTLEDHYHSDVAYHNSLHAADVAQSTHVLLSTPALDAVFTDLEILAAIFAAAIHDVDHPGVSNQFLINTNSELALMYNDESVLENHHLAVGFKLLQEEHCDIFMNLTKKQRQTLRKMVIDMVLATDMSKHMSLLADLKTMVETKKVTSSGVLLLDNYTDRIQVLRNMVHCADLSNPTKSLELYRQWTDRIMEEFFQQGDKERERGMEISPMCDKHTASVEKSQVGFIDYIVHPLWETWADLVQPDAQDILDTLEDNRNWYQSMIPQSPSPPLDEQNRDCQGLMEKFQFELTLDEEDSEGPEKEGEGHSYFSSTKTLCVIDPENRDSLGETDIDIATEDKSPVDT
Chain of Cytochrome P450 2D6 (Homo sapiens) (P10635 whole entry, looked up): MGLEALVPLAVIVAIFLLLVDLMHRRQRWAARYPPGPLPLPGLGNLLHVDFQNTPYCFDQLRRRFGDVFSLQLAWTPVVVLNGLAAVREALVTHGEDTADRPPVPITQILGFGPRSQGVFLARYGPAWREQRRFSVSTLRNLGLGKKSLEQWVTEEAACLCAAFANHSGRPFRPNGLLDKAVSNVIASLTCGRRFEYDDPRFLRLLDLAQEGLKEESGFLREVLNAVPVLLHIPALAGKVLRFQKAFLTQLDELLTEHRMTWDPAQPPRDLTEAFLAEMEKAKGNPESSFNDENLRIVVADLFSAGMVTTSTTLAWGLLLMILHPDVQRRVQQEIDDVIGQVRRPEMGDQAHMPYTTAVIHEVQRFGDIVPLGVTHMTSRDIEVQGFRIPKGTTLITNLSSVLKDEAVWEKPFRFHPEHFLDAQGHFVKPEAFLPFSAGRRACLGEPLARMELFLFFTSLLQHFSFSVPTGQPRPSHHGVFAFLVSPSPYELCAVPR
Chain of Glucocorticoid receptor (Homo sapiens) (P04150 whole entry, looked up, the tested form may be a part): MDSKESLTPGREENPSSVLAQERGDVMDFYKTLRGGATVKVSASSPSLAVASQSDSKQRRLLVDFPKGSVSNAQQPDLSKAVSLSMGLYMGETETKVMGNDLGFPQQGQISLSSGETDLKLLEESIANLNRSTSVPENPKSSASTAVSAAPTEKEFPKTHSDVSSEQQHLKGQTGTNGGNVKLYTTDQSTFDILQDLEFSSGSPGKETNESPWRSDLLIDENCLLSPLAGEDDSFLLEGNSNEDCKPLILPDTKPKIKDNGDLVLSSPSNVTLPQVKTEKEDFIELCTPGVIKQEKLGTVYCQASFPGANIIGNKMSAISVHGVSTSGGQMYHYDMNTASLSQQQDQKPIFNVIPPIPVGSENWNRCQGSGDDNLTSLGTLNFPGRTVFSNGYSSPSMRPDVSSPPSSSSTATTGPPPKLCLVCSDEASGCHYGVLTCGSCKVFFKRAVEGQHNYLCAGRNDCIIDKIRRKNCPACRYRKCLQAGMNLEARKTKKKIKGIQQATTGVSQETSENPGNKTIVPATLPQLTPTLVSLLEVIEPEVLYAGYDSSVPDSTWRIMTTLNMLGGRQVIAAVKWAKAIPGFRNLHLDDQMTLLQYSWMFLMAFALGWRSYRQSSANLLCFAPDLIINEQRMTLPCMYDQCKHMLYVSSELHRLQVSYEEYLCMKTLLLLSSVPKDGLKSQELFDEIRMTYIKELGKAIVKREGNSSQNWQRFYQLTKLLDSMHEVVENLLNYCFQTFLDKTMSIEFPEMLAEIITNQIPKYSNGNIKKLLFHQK
Chain of Cytochrome P450 1A2 (Homo sapiens) (P05177 whole entry, looked up): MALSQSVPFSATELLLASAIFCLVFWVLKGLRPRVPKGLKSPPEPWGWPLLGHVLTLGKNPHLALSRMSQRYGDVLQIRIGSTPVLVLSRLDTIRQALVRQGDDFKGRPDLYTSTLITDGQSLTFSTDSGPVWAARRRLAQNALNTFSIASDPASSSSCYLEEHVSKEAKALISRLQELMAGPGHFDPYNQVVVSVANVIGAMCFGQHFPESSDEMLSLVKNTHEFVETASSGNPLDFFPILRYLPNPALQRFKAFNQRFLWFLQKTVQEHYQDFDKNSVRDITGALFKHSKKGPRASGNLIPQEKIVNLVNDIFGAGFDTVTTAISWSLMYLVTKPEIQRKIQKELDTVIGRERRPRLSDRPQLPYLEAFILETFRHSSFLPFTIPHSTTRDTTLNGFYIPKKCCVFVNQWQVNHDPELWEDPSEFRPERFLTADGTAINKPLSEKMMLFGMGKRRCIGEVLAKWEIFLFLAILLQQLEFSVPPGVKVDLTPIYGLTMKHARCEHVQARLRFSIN
Chain of Cytochrome P450 2C19 (Homo sapiens) (P33261 whole entry, looked up): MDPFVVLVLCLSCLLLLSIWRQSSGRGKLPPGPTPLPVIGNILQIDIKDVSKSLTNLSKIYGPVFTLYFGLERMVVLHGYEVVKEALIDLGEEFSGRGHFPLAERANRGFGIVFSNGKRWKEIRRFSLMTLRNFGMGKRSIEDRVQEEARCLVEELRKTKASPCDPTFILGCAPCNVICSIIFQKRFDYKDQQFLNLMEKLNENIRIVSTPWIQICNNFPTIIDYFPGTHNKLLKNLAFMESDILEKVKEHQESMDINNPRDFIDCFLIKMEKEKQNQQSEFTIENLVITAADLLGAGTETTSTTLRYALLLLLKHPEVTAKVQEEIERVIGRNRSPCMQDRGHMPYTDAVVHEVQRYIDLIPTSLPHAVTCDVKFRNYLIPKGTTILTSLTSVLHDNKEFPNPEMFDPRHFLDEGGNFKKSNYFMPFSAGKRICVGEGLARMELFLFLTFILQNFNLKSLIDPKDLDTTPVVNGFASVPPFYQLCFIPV
Chain of Cytochrome P450 2C9 (Homo sapiens) (P11712 whole entry, looked up): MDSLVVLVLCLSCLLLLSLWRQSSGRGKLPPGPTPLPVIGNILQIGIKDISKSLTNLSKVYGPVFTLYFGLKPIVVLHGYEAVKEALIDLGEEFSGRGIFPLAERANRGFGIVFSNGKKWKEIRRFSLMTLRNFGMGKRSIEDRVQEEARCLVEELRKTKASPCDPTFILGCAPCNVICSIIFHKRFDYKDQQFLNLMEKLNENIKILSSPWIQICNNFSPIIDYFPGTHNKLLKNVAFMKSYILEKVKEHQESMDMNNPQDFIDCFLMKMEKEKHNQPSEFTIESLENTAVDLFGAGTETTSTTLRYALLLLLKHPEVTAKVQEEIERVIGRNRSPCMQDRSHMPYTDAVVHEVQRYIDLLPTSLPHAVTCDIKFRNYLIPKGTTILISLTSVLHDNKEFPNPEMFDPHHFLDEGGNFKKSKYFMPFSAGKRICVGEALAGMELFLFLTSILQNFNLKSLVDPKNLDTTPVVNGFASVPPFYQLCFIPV
Chain of Ubiquitin carboxyl-terminal hydrolase 1 (Homo sapiens) (O94782 whole entry, looked up): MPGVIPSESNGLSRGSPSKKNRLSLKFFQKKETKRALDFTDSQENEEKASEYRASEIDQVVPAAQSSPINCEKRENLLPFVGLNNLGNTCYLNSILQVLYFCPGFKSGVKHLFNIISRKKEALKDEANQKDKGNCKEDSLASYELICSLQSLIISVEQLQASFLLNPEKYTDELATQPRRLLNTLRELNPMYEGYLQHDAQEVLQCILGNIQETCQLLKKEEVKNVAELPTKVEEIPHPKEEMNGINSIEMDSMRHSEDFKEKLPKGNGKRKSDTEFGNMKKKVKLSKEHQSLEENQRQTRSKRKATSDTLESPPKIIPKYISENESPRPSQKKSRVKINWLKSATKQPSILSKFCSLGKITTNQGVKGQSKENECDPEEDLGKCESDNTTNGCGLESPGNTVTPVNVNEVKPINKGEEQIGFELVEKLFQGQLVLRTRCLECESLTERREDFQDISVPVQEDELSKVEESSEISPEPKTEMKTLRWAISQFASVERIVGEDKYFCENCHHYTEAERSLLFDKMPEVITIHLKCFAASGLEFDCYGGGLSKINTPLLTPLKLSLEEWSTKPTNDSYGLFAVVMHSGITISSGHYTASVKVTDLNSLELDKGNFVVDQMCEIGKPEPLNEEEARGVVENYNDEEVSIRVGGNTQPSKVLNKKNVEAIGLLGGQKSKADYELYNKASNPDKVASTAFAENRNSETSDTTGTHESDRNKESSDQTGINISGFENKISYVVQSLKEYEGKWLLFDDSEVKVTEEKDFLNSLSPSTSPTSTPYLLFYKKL

COc1ccccc1N1CCN(C[C@@H](O)COc2cccc3ccccc23)CC1
inactive: activity change, negative = inhibition ([1]; at 17.2 µM (top of the series)) 4.94% | activity change, negative = inhibition ([1]; at 38 µM (top of the series)) 2.88% | activity, negative = inhibition [3] -4.93% | Potency [4] > 46 µM and > 20.6 µM | Potency [5] > 46 µM and > 20.6 µM | Potency [6] | Potency [7] | outcome [8] | Potency [9] | Potency [10] | Potency [13] | Potency [14] | outcome [15] | outcome [16] | outcome [17] | activity change, negative = inhibition ([18]; at 25.7 µM (top of the series)) -0.494% | Potency [19] | Potency [20] | Potency [21] | outcome [22] | outcome [23]
-0.0145%: max response [18, 25]
active: Potency [2] 20 µM and 31.6 µM | Potency [11] 794 nM and 316 nM and 126 nM | Potency [12] 6.31 µM and 7.94 µM and 1.58 µM
-0.579%: max response [18, 26]

N#C/C(=C\c1ccc(O)c(O)c1)C(N)=O
inactive: Potency [4] > 46 µM | Potency [5] > 46 µM | Potency [7] | activity change, negative = inhibition ([18]; at 57.5 µM (top of the series)) -11.6% | Potency [20] | Potency [21]
active: Potency [2] 39.8 µM
9.4%: max response [18, 26]
26.3%: max response [18, 25]

CC(C)[N+]1(C)[C@@H]2CC[C@H]1CC(OC(=O)[C@@H](CO)c1ccccc1)C2 (some centres not stated)
5.73% and -12.6%: max response [18, 26]
2.23% and -7.97%: max response [18, 25]
inactive: activity change, negative = inhibition ([1]; at 17.2 µM (top of the series)) -0.347% | activity, negative = inhibition [3] 2.01% | Potency [6] | Potency [7] | activity change, negative = inhibition ([18]; at 25.7 µM (top of the series)) 1.72% | activity change, negative = inhibition ([18]; at 57.5 µM (top of the series)) -6.35% | Potency [20] | Potency [21]

OC[C@H]1NC[C@H](O)[C@@H](O)[C@H]1O
27.8%: max response [18, 26]
inactive: Potency [2] | Potency [4] > 46 µM | Potency [5] > 46 µM | Potency [6] | Potency [7] | activity change, negative = inhibition ([18]; at 57.5 µM (top of the series)) -0.744% | Potency [19] | Potency [20] | Potency [21] | outcome [24]
30%: max response [18, 25]
